Source: PubChem BioAssay (National Center for Advancing Translational Sciences (NCATS))
Hits are enriched below; roughly 0.24% of the tested compounds scored in any of these assays.
B2AR arrestin ag: ADRB2 beta-arrestin recruitment | HTLA Tango cells, beta-arrestin recruitment, luciferase luminescence, 18 h | Potency, µM (series often up to 46.1 µM), most hits filed as activators | 44,000 tested, under 10 active | AID 1347077;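 further: potency means the concentration at half of the fitted maximal effect; 0% = DMSO and full agonism = EC100 isoproterenol or metaproterenol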
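First, Tango cells carrying beta2-AR and beta-arrestin fusions received compound up to 46 microM. After 18 hr at 37 degrees C, luciferase substrate was added for 15 minutes, then luminescence gave %Activity for curve fitting.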
TSG101-PTAP inh: TSG101-PTAP interaction inhibition, HIV-1 budding | Fluorescence polarization, FITC-PTAP peptide/Tsg101, 20 min | 44,000 tested, under 10 active | Potency, µM (highest dose often 115 µM), actives largely listed as inhibitors | Q99816 | AID 1347069; further: potency means the concentration at half of the fitted maximal effect; 0% is about no effect
Target sequence (Q99816 whole entry, looked up): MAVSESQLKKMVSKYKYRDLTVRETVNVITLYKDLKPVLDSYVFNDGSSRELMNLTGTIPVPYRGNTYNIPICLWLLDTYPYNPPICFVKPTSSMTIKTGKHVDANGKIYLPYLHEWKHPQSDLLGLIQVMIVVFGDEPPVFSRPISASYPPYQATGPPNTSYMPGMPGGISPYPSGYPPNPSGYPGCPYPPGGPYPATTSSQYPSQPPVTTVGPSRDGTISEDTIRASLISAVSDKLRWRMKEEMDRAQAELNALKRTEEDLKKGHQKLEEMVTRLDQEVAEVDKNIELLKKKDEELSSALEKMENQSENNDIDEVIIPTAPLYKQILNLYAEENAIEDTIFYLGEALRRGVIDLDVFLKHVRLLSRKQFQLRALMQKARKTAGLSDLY
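Fluorescence polarization: Tsg101 binding domain (10 uM final) in 10 mM HEPES pH 7.5, 0.15 M NaCl, 0.01% Tween 20, 3 mM EDTA, 0.1 mM TCEP; compounds pinned; FITC-PTAP peptide 50 nM final; 20 min, r.t.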
GALK inhibitor: GALK (human) enzyme inhibition; P51570; recombinant GALK, Kinase-Glo ATP luminescence, 1 h; Potency, µM (top dose mostly 57.5 µM), inactives show top-dose activity, negative = inhibition, actives largely listed as inhibitors; 44,000 tested, under 10 active; AID 1347072;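 further: plate controls were full GALK reaction for no effect and reaction lacking GALK for full effect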
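Human GALK (5 nM) was incubated with 35 uM ATP and 100 uM galactose in 20 mM HEPES pH 8.0 with MgCl2, NaCl, DTT and BSA for 1 h at room temperature. Remaining ATP was measured by Kinase-Glo Plus luminescence.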
FH mod: Identification of activators of human fumarate hydratase by quantitative high-throughput screening | FH coupled MDH/diaphorase resazurin fluorescence, 15 min | Potency, µM (titrated, usually from 79.9 µM), for the others: at the highest dose activity change, negative = inhibition, hits mostly inhibitors | 54,000 tested, 0.22% active; further: potency means the concentration at half of the fitted maximal effect; on the % scale 0 is the no-effect control and ±100 the full control effect; the screen sought activators but most active calls are inhibition curves; nearly all actives have a fitted effect of over 45% in size
* marks the source's active call; other numbers are inactive results; ! = not active in a repeat; [ ] = dose if it differs, or a comment. The call rests on the fitted dose curve; in most records, active means well fitted curve in the direction sought with a large enough effect; inconclusive means small, poorly fitted or top-dose-only effect, or another doubt; inactive means no such curve, though single readings can be large; an effect the other way counts as inactive or inconclusive.

Results for O=C(Nc1c(C(=O)N2CCN(c3ccccc3F)CC2)oc2ccccc12)c1ccco1 ?
B2AR arrestin ag: inactive; TSG101-PTAP inh: inactive; GALK inhibitor: -3%; FH mod: -19%

What do the screens show for `COc1ccc(S(=O)(=O)N(CCc2ccccc2)CC(=O)Nc2cccc(OC)c2)cc1`?
B2AR arrestin ag: inactive; TSG101-PTAP inh: inactive; GALK inhibitor: 2%; FH mod: -28%

Results for Cc1ccc(NC(=O)/C(C#N)=C/c2ccc(C(C)C)cc2)cc1C ?
B2AR arrestin ag: inactive; TSG101-PTAP inh: inactive; GALK inhibitor: 3%; FH mod: -1%

Results for CCOc1ccc(NC(=O)CSc2nc3ccsc3c(=O)n2CCC(C)C)cc1 ?
B2AR arrestin ag: inactive; TSG101-PTAP inh: inactive; GALK inhibitor: -1%; FH mod: 4%

What do the screens show for `CN1CCc2c(sc(NC(=O)CSc3ccc(F)cc3)c2-c2nc3ccccc3s2)C1`?
B2AR arrestin ag: inactive; TSG101-PTAP inh: inconclusive; GALK inhibitor: 0%; FH mod: 4%

How did CCc1ccc(S(=O)(=O)Nc2cccc(-c3ccc(N4CCC(C)CC4)nn3)c2)s1 do in these assays?
B2AR arrestin ag: inactive; TSG101-PTAP inh: inactive; GALK inhibitor: 1%

Results for Cc1nc2c(C(=O)NCCc3ccc(Cl)cc3)c[nH]n2c(=O)c1Cc1ccccc1F ?
B2AR arrestin ag: inactive; TSG101-PTAP inh: inactive; GALK inhibitor: 5%; FH mod: inconclusive

What do the screens show for `O=c1cc(CN2CCN(S(=O)(=O)c3ccc(Cl)cc3)CC2)nc2sc(-c3ccccc3F)nn12`?
B2AR arrestin ag: inactive; TSG101-PTAP inh: inactive; GALK inhibitor: 0%; FH mod: 9%

How did O=C(c1ccc(F)cc1F)N1CCC(c2nc(-c3ccc(S(=O)(=O)N4CCCC4)cc3)no2)CC1 do in these assays?
B2AR arrestin ag: inactive; TSG101-PTAP inh: inactive; GALK inhibitor: 2%; FH mod: -13%

Results for Cc1ccc(CNS(=O)(=O)c2cc3[nH]c(=O)c(=O)[nH]c3cc2C)cc1 ?
B2AR arrestin ag: inactive; TSG101-PTAP inh: inactive; GALK inhibitor: 3%; FH mod: -19%

Results for NS(=O)(=O)c1cccc2c1c([N+](=O)[O-])cc1nc(O)c(O)nc12 ?
FH mod: 18µM*

What do the screens show for `Oc1ccc2ccccc2c1SSc1c(O)ccc2ccccc12`?
FH mod: 35µM*!

Results for O=C1Nc2ccc(I)cc2/C1=C/c1cc(Br)c(O)c(Br)c1 ?
FH mod: 28µM*

What do the screens show for `COc1cccc(-c2nc(SCC(=O)Nc3ccc4c(c3)OCCO4)c(-c3ccccc3)[nH]2)c1`?
B2AR arrestin ag: inactive; TSG101-PTAP inh: inactive; GALK inhibitor: -7%; FH mod: 40µM*

Results for CCOc1ccc(CCNC(=O)CSc2n[nH]c(-c3ccccc3)n2)cc1OCC ?
B2AR arrestin ag: inactive; TSG101-PTAP inh: inactive; GALK inhibitor: 4%; FH mod: 6.3µM*

How did COc1cc(NC(=O)CSc2nnc(C)n3c2cc2oc(C)cc23)cc(OC)c1 do in these assays?
B2AR arrestin ag: inactive; TSG101-PTAP inh: inactive; GALK inhibitor: 1%; FH mod: -15%

Results for COc1cc(OC)c(NC(=O)c2c(C)oc3nc(C)nc(N4CCOCC4)c23)cc1Cl ?
B2AR arrestin ag: inactive; TSG101-PTAP inh: inactive; GALK inhibitor: 1%; FH mod: 0%

How did O=C(COc1ccc(Cl)cc1)N(Cc1ccco1)c1ccccn1 do in these assays?
B2AR arrestin ag: inactive; TSG101-PTAP inh: inactive; GALK inhibitor: -1%; FH mod: 1%

What do the screens show for `COc1ccc(Cn2c(CO)cnc2SCc2ccccc2C)cc1`?
B2AR arrestin ag: inactive; TSG101-PTAP inh: inactive; GALK inhibitor: -2%; FH mod: -1%

What do the screens show for `Cc1ccc2[nH]cc(C(c3ccccc3)c3ccc(Cl)s3)c2c1` (configuration not stated)?
B2AR arrestin ag: inactive; TSG101-PTAP inh: inactive; GALK inhibitor: 2%; FH mod: inconclusive

What do the screens show for `CC(C)(C)c1cc(C(C)(C)C)c2oc(=O)c(-c3nc4ccccc4[nH]3)cc2c1`?
B2AR arrestin ag: inactive; TSG101-PTAP inh: inactive; GALK inhibitor: 3%; FH mod: 2%

What do the screens show for `Cc1ccc(CNC(=O)CCS(=O)(=O)c2cc3c(cc2Cl)NC(=O)CO3)cc1`?
B2AR arrestin ag: inactive; TSG101-PTAP inh: inactive; GALK inhibitor: 1%; FH mod: 3%

Results for COc1ccc(NC(=O)CCc2nc3cccnc3n2-c2ccccc2)c(OC)c1 ?
B2AR arrestin ag: inactive; TSG101-PTAP inh: inactive; GALK inhibitor: -10%; FH mod: -6%

Results for O=c1c(O)c(-c2cc(O)c(O)c(O)c2)oc2cc(O)cc(O)c12 ?
FH mod: -26%[53.3 µM]

Results for COc1ccc(Cl)cc1NC(=O)c1cc(S(=O)(=O)NC2CCCCCC2)ccc1F ?
B2AR arrestin ag: inactive; TSG101-PTAP inh: inactive; GALK inhibitor: -8%; FH mod: -13%

What do the screens show for `CC(C)(Sc1ccc(CCN(CCCCC2CCCCC2)C(=O)NC2CCCCC2)cc1)C(=O)O`?
FH mod: 25µM*!

What do the screens show for `COc1cccc(CN2C(=O)c3ccccc3Sc3ccc(C(=O)OCc4ccco4)cc32)c1`?
B2AR arrestin ag: inactive; TSG101-PTAP inh: inactive; GALK inhibitor: 0%; FH mod: -15%

Results for COc1ccc(C(=O)Nc2ccccc2)cc1S(=O)(=O)Nc1ccc(Br)cc1 ?
B2AR arrestin ag: inactive; TSG101-PTAP inh: inactive; GALK inhibitor: 0%; FH mod: -7%

What do the screens show for `COc1ccc(C(=O)Nc2ccc(NC(=O)c3cccs3)cc2)cc1OC`?
B2AR arrestin ag: inactive; TSG101-PTAP inh: inactive; GALK inhibitor: -1%; FH mod: 28µM*[activator]

How did O=C(O)CSc1cc(NS(=O)(=O)c2ccc(Br)cc2)c2ccccc2c1O do in these assays?
FH mod: 16µM*

How did COc1ccc(Br)cc1S(=O)(=O)NC(=O)/C=C/c1ccccc1Cc1ccc2ccccc2c1 do in these assays?
FH mod: 20µM*

What do the screens show for `O=C(C=Cc1ccc(O)cc1)c1ccc(O)cc1O`?
FH mod: -21%[53.3 µM]

How did Cc1cc(C)n2nc(CNC(=O)c3ccccc3Cl)nc2n1 do in these assays?
B2AR arrestin ag: inactive; TSG101-PTAP inh: inactive; GALK inhibitor: 8%; FH mod: -5%

How did COc1ccc(CCNC(=O)c2c[nH]n3c(=O)c(Cc4ccccc4Cl)c(C)nc23)cc1OC do in these assays?
B2AR arrestin ag: inactive; TSG101-PTAP inh: inactive; GALK inhibitor: -17%; FH mod: 18µM*

What do the screens show for `O=C(O)Cc1ccc2c(c1)C(=O)c1ccccc1CO2`?
FH mod: 1%[53.3 µM]
